The target in assay [1] is Serine/threonine-protein kinase PAK 6 (Homo sapiens) (UniProt Q9NQU5). As to conditions: at 1 µM.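 Note: values are mean percent inhibition of PAK6 kinase.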
Assay [2] has as its system Tyrosine-protein kinase ABL1 (Homo sapiens), P00519 [E255K]. As to conditions: at 0.1 µM.
For assay [3] the test system is unchanged. Conditions: at 1 µM.
The test system of assay [4] is Tyrosine-protein kinase ABL1 (Homo sapiens), P00519 [H396P]. Conditions: at 0.1 µM.
The test system is the same in assay [5]. As to conditions: at 1 µM.
The subject of assay [6] is Tyrosine-protein kinase ABL1 (Homo sapiens), P00519 [M351T]. Conditions: at 0.1 µM.
For assay [7] the test system is unchanged. Conditions: at 1 µM.
Assay [8] concerns Tyrosine-protein kinase ABL1 (Homo sapiens), P00519 [Q252H]. Conditions: at 0.1 µM.
The test system is the same in assay [9]. As to conditions: at 1 µM.
In assay [10] the test system is Tyrosine-protein kinase ABL1 (Homo sapiens), P00519 [T315I]. As to conditions: at 0.1 µM.
Assay [11] has the same test system. Conditions: at 1 µM.
The subject of assay [12] is Tyrosine-protein kinase ABL1 (Homo sapiens), P00519 [Y253F]. Conditions: at 0.1 µM.
The test system is the same in assay [13]. Conditions: at 1 µM.
Assay [14] addresses Tyrosine-protein kinase ABL1 (Homo sapiens) (UniProt P00519). As to conditions: at 0.1 µM.
Assay [15] shares this target. As to conditions: at 1 µM.
Assay [16] deals with ALK tyrosine kinase receptor (Homo sapiens) (UniProt Q9UM73). Conditions: at 0.1 µM.
For assay [17] the target is unchanged. Conditions: at 1 µM.
Assay [18] has as its target Tyrosine-protein kinase ABL2 (Homo sapiens) (UniProt P42684). As to conditions: at 0.1 µM.
Assay [19] shares this target. Conditions: at 1 µM.
In assay [20] the target is Tyrosine-protein kinase receptor UFO (Homo sapiens) (UniProt P30530). Conditions: at 0.1 µM.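 Note: values are mean percent inhibition of AXL from the GSK PKIS screen.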
Chain of Tyrosine-protein kinase receptor UFO (Homo sapiens) (P30530 whole entry): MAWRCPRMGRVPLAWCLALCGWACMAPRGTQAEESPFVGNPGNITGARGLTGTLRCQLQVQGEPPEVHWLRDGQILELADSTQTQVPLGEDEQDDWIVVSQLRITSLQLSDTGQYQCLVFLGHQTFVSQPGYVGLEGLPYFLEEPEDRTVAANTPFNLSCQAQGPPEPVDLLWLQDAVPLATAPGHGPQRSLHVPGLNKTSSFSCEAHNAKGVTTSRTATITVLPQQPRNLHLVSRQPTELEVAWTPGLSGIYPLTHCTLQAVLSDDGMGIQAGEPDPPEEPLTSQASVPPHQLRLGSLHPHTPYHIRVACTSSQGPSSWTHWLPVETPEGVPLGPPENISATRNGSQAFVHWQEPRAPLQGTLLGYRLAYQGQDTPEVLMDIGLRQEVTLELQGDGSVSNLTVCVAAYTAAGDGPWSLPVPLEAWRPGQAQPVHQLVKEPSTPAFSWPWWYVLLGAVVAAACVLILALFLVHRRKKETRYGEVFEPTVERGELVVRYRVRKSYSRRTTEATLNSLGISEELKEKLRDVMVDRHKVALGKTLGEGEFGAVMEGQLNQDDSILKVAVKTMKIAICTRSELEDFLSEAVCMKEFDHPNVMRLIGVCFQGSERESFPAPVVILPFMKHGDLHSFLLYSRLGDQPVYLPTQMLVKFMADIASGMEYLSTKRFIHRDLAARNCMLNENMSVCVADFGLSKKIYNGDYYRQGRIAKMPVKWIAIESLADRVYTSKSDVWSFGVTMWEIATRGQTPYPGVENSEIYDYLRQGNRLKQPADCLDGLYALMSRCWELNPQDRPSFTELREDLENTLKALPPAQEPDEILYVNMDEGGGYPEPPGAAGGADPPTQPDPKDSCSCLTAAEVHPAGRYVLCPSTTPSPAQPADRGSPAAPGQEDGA

Chain of Serine/threonine-protein kinase PAK 6 (Homo sapiens) (Q9NQU5 whole entry, looked up): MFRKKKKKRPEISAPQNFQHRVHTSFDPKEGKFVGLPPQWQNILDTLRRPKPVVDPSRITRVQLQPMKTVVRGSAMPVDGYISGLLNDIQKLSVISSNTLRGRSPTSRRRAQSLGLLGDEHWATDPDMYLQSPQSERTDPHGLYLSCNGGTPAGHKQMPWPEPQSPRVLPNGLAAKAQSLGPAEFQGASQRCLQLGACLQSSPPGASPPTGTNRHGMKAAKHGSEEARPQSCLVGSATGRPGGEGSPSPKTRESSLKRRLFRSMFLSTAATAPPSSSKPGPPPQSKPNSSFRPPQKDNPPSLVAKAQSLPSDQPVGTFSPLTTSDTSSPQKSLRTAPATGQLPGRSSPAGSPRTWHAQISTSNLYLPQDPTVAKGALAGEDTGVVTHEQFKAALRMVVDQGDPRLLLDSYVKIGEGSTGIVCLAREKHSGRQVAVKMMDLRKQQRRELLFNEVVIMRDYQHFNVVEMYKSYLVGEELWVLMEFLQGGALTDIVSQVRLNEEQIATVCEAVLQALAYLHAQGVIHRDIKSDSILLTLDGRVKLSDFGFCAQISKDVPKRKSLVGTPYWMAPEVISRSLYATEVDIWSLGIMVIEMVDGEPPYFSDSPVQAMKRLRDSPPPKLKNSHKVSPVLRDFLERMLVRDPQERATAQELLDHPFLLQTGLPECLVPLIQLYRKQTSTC
Chain of Tyrosine-protein kinase ABL2 (Homo sapiens) (P42684 whole entry): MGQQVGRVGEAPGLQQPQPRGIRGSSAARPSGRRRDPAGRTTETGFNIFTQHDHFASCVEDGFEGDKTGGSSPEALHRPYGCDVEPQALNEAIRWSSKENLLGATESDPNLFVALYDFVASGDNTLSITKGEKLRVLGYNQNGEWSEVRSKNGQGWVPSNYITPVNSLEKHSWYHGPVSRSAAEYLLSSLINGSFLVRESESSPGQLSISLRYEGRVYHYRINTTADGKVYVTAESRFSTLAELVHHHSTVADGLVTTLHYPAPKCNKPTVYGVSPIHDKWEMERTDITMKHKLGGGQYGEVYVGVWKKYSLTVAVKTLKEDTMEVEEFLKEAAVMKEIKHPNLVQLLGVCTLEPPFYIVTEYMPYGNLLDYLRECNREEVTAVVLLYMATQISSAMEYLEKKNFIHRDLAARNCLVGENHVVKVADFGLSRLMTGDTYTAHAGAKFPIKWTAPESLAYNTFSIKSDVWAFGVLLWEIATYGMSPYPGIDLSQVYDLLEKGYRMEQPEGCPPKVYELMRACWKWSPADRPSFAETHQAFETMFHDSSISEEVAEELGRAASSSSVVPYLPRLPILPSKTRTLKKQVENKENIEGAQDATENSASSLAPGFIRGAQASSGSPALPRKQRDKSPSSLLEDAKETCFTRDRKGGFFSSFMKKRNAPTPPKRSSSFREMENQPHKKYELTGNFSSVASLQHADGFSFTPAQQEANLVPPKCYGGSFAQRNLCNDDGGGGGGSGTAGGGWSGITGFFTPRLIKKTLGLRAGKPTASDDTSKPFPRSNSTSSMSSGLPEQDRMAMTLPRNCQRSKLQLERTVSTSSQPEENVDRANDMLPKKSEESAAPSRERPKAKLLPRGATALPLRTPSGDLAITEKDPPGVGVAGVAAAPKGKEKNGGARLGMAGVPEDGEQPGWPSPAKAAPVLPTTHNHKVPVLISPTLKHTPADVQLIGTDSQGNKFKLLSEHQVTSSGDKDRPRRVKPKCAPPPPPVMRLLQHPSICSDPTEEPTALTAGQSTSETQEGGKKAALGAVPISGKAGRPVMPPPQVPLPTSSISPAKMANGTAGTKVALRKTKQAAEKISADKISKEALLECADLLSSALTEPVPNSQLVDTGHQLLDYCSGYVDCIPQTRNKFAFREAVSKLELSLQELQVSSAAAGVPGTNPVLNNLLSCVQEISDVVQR
Chain of ALK tyrosine kinase receptor (Homo sapiens) (Q9UM73 19-1620 limits assumed): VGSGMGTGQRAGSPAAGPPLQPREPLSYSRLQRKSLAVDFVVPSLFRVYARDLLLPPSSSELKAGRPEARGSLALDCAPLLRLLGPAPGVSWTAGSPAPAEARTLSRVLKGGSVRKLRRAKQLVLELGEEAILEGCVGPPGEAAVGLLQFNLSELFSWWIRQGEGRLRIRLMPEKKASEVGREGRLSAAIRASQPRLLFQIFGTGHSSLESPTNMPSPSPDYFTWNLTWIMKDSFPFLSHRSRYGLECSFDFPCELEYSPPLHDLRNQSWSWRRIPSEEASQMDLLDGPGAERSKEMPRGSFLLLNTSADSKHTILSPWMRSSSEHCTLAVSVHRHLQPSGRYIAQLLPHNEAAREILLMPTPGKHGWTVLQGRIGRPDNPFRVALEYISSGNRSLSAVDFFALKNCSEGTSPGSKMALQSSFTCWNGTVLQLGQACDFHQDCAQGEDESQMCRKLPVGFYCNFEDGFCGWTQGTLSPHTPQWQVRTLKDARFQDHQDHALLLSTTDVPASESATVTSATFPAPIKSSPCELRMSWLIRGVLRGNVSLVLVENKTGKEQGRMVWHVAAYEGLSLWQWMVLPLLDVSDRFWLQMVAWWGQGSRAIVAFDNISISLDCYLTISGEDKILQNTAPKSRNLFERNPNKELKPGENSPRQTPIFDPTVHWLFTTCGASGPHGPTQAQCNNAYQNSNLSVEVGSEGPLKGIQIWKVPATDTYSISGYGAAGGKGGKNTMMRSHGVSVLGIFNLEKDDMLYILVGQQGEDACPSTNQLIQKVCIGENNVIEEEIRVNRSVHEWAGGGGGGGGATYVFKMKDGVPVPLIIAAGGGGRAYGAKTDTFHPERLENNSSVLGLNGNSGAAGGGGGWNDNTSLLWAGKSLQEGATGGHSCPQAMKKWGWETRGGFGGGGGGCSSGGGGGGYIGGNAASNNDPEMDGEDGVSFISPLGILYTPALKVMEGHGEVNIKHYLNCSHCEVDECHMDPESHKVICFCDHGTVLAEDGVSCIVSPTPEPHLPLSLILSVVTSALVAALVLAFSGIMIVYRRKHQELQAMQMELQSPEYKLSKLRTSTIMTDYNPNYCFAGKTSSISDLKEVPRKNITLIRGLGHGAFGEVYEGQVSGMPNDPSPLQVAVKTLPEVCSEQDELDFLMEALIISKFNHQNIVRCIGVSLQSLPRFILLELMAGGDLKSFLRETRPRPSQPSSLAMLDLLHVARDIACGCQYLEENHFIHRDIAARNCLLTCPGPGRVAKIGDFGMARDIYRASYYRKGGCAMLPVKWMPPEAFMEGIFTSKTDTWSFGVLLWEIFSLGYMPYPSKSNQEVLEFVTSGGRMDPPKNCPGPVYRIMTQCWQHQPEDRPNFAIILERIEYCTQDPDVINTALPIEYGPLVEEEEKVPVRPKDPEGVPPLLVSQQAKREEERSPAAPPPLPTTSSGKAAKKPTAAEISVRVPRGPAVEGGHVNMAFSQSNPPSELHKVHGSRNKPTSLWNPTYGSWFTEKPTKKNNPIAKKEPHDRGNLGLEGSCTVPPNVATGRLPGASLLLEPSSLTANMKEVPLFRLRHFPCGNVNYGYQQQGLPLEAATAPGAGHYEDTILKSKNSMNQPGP

For orientation: inhibition means the drop in the measured response relative to a control, in per cent. In the case of `Nc1ccc(C#Cc2cncnc2Nc2ccc(OCc3cccc(F)c3)c(Cl)c2)cc1`, the inhibition is -1.86% in assay [1]; 2.88% in [2]; 3.39% in assay [3]; 2.21% in assay [4]; 2.72% in [5]; -1.21% in [6]. Moreover, the inhibition in [7] came to 0.91%; in assay [8] it was 2.9%; in assay [9], 2.24%; in [10], 1.6%; in [11] it was 1.84%; in [12], 1.89%. Moreover, the inhibition in assay [13] turned out to be 2.12%; in assay [14], 3.72%; in assay [15], 4%; in assay [16], 3.7%; in [17], 3.34%; in assay [18], 3.43%. For the same molecule, the values for the inhibition in assay [19] and in assay [20] were 4.12% and -4.2%, respectively.
Regarding `CCOc1nccc2c1nc(-c1nonc1N)n2CC`, the inhibition stood at 12.4% in assay [1]; 1.66% in [2]; 3.45% in assay [3]; 1.16% in [4]; 6.55% in assay [5]; 1.78% in [6]. Moreover, the inhibition in [7] was found to be 5.68%; in assay [8], 2.67%; in assay [9] it was 6.45%; in assay [10], 1.75%; in [11] it was 6.12%; in assay [12], 1.56%. For the same molecule, the inhibition in assay [13] came to 6.81%; in assay [14] it was 4.96%; in assay [15], 14.6%; in [16], 2.69%; in [17], 5.24%; in [18], 3.48%. Further, the values for the inhibition in assay [19] and in assay [20] were 11.2% and 0.71%, respectively.
For `CN(C)C(=O)O[C@H]1CN[C@H](C#Cc2cc3ncnc(Nc4ccc(OCc5cccc(F)c5)c(Cl)c4)c3s2)C1`, the inhibition is 7.18% in assay [1]; 2% in [2]; 3.31% in [3]; 2.06% in assay [4]; -0.36% in [5]; 0.95% in [6]. For the same molecule, the inhibition amounted to 0.49% in assay [7]; 4.6% in assay [8]; 3.58% in [9]; 2.75% in assay [10]; 1.25% in assay [11]; 4.89% in assay [12]. The inhibition in assay [13] was 4.19%; in assay [14], 3.76%; in assay [15] it was 8.35%; in [16], 2.82%; in assay [17] it was 5.03%; in assay [18], 3.49%. For the same molecule, the inhibition was 6.24% in assay [19] and -3.4% in assay [20].
For `CN(c1ccc(NC(=O)Nc2ccc(OC(F)(F)F)cc2)cc1)c1ccnc(Nc2cccc(S(N)(=O)=O)c2)n1`, the inhibition in [1] was -2%; in assay [2], 17.2%; in assay [3], 65.3%; in assay [4], 47.6%; in [5] it was 86.9%; in assay [6], 64.9%. In addition, the inhibition in [7] was determined as 91.2%; in assay [8] it was 65.8%; in assay [9], 90.2%; in assay [10], 48.7%; in assay [11], 86.2%; in [12] it was 39.2%. In addition, the inhibition is 81.5% in assay [13]; 14.3% in assay [14]; 71% in assay [15]; 1.46% in assay [16]; 4.22% in assay [17]; 20.2% in assay [18]. In addition, the inhibition in assay [19] is 71.9%; in [20], -2.29%.
Consider `Cc1ccc(Nc2ccnc(Nc3cccc(C(N)=O)c3)n2)cc1O`, for which the inhibition came to 4.03% in assay [1]; 71.2% in [2]; 93.4% in assay [3]; 76.5% in [4]; 94.4% in assay [5]; 74.4% in assay [6]. In addition, the inhibition in assay [7] was determined as 95%; in assay [8], 67.6%; in assay [9], 91.5%; in assay [10], 7.09%; in [11], 39.8%; in assay [12], 80.4%. Further, the inhibition is 94.1% in [13]; 56.4% in assay [14]; 79.5% in assay [15]; -0.94% in assay [16]; 10.9% in assay [17]; 50.8% in assay [18]. The results for the inhibition in assay [19] and in assay [20] were 77.1% and -5.49%, respectively.
As to `CC(C)c1ccc(Nc2nccc(-c3cnn4ncccc34)n2)cc1`, the inhibition was 2.84% in [1]; 1.9% in assay [2]; 4.45% in assay [3]; 3.09% in assay [4]; 8.88% in assay [5]; 1.81% in assay [6]. The inhibition in assay [7] is 10.2%; in assay [8] it was 2.85%; in [9], 11.6%; in [10] it was 2.34%; in assay [11], 10.6%; in assay [12], 4.68%. The inhibition in assay [13] stood at 10%; in [14], 3.33%; in assay [15] it was 13.3%; in assay [16], 4.56%; in assay [17], 23.7%; in assay [18] it was 4.44%. The inhibition is 10.6% in assay [19] and -4.19% in assay [20].
On to `COc1ccc(-c2nn3ncccc3c2-c2ccnc(Nc3cccc(C(F)(F)F)c3)n2)cc1`, for which the inhibition is -2.65% in assay [1]; 1.06% in assay [2]; 3.04% in assay [3]; 3.97% in assay [4]; 7.02% in [5]; 2.28% in assay [6]. The inhibition in assay [7] is 27%; in assay [8], 2.67%; in assay [9], 17.5%; in assay [10], 2.45%; in assay [11], 5.9%; in assay [12], 1.53%. The inhibition in assay [13] came to 5.56%; in assay [14], 5.5%; in assay [15] it was 4%; in [16], 3.3%; in [17], 5.15%; in assay [18], 2.28%. Further, the inhibition is 6.55% in assay [19] and -4.48% in assay [20].
With `NC(=O)c1sc(-n2cnc3ccccc32)cc1OCc1ccccc1Br`, the inhibition in [1] is -4.72%; in assay [2] it was 2.67%; in assay [3] it was 4%; in assay [4] it was 4.21%; in assay [5], 6.63%; in assay [6], 0.66%. Moreover, the inhibition in assay [7] was 3.16%; in assay [8], 3.16%; in assay [9], 4.86%; in assay [10], 3.2%; in [11], 4.17%; in assay [12] it was 2.98%. For the same molecule, the inhibition was 5.62% in [13]; 4.27% in [14]; 9.67% in assay [15]; 4.26% in assay [16]; 6.94% in [17]; 4.44% in [18]. Besides, the inhibition in assay [19] was 7.23%; in assay [20], -6.14%.
Turning to `NS(=O)(=O)c1ccc(Nc2cc(-c3cccc(O)c3)n[nH]2)cc1`, the inhibition in assay [1] is -5.13%; in [2], 4.46%; in assay [3], 7.4%; in assay [4], 5.03%; in assay [5] it was 5.99%; in assay [6], 4.35%. Besides, the inhibition in assay [7] was found to be 4.29%; in [8], 5.44%; in assay [9], 5.74%; in [10] it was 4.08%; in assay [11], 7.24%; in assay [12], 6.94%. The inhibition in assay [13] amounted to 11.8%; in [14] it was 5.23%; in [15], 11.4%; in [16], 3.58%; in [17] it was 7.98%; in assay [18], 5.93%. Also, the inhibition in assay [19] was found to be 6.81%.
As for `CN(C)c1cc2c(Nc3ccc4c(cnn4Cc4ccccc4)c3)ncnc2cn1`, the inhibition in assay [1] is -3.27%; in assay [2], 1.1%; in assay [3] it was 1.85%; in assay [4] it was 0.57%; in assay [5] it was 0.96%; in assay [6] it was -0.53%. The inhibition in assay [7] is 1.01%; in assay [8], 0.79%; in [9], 3.55%; in [10] it was -1.13%; in assay [11], -1.27%; in [12], 1.19%. Further, the inhibition is 3.05% in assay [13]; 2.46% in [14]; 5.43% in assay [15]; 2.86% in assay [16]; 4.13% in assay [17]; 1.06% in [18]. Besides, the inhibition in assay [19] is 8.48%; in assay [20] it was -6.03%.
Regarding `COC(=O)c1ccc2c(c1)C(=Cc1cc(Br)c(O)c(Br)c1)C(=O)N2`, the inhibition in assay [1] is -6.8%; in assay [2], 2.18%; in [3], 13.1%; in assay [4], 4.03%; in assay [5], 14.9%; in assay [6], 0.64%. The inhibition was determined as 12.9% in [7]; 2.75% in assay [8]; 15.8% in assay [9]; 1.82% in assay [10]; 2.87% in assay [11]; 2.56% in assay [12]. The inhibition in assay [13] came to 15.9%; in [14], 7.83%; in assay [15], 21.2%; in assay [16] it was 5.2%; in assay [17] it was 15%; in assay [18], 5.66%. Further, the inhibition is 15.4% in assay [19] and -5.02% in [20].
For `CCS(=O)(=O)c1ccc(OC)c(Nc2ncc(-c3cccc(OC)c3)o2)c1`, the inhibition in [1] was determined as 2.64%; in assay [2], 34%; in [3] it was 81.1%; in assay [4], 41.6%; in assay [5], 85.4%; in assay [6], 43.2%. Besides, the inhibition in [7] came to 86.1%; in assay [8], 46.6%; in assay [9], 86.5%; in assay [10] it was 6.23%; in assay [11], 26.5%; in assay [12], 48.5%. Moreover, the inhibition in assay [13] was found to be 86.3%; in assay [14] it was 29.8%; in assay [15], 77.7%; in assay [16] it was 2.9%; in assay [17], 8.1%; in assay [18], 27.3%. In addition, the inhibition was 72.6% in assay [19] and -3.48% in assay [20].
As for `COc1cc2ncnc(Nc3ccc4c(cnn4Cc4ccccc4)c3)c2cc1OC`, the inhibition was -6% in assay [1]; 2.21% in assay [2]; 2.28% in [3]; 2.93% in assay [4]; 6.16% in assay [5]; 0.94% in [6]. Moreover, the inhibition in assay [7] is 3.26%; in assay [8], 2.63%; in assay [9] it was 7.1%; in assay [10], 2.91%; in [11] it was 7.47%; in assay [12], 2.86%. In addition, the inhibition in [13] came out at 4.15%; in assay [14], 3.47%; in assay [15], 3.36%; in assay [16], 1.67%; in [17] it was 3.06%; in assay [18] it was 0.85%. The inhibition in [19] was 4.75%; in assay [20], -3.79%.

Values taken from ChEMBL document CHEMBL1961873, “Compounds: GSK PKIS; Assays: Nanosyn kinase panel” (2012).
